Unmarked numbers belong to inactive results. No rule for the calls is given here.
target: L-lactate dehydrogenase (Plasmodium falciparum (isolate CDC / Honduras)) (UniProt Q27743); assay: PfLDH activity inhibition – cell lysate, 3D7 strain, counter-screen for P. falciparum growth inhibition project (AID 2304);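 also: 0% = vehicle and 100% = reference inhibitor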; settings: P. falciparum 3D7 crude extract, LDH APAD/NBT absorbance; at 2 µM; stronger effect = higher value
Sequence (Q27743 whole entry, looked up): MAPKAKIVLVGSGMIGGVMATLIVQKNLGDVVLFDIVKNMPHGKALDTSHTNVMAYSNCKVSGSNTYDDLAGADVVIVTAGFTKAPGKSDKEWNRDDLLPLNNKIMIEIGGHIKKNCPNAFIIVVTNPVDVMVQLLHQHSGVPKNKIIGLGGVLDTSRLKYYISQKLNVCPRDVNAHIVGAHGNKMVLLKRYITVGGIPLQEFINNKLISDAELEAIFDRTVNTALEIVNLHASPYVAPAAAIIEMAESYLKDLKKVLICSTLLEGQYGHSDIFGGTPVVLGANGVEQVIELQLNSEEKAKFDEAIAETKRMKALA

Structure (SMILES) | inhibition
O=c1ccc2ncc(Cl)c3c2n1CC3CN1CCC(NCc2cc3c(cn2)OCCO3)CC1 (configuration not stated) | -2%
CC(=O)c1sc(Cc2nc3ccccc3s2)nc1C | 1%
CCN1CCN(c2ccc(Nc3ccnc4ccc(Br)cc34)cc2)CC1 | 2%
O=C(NCC1Cc2cc(Oc3ccccc3)ccc2O1)c1ccc([N+](=O)[O-])o1 (configuration not stated) | -3%
CCN(CC)CCN(Cc1ccc(-c2ccc(C(F)(F)F)cc2)cc1)C(=O)c1ccc(-c2ccc(NC(=O)OC)cc2C)cc1 | -6%
COc1ccc(CNCCc2cccs2)cc1-c1cccc(S(=O)(=O)NCCN2CCCC2)c1 | -1%
O=C(Nc1ccc(-c2cccc(-c3nc4ccc(C(F)(F)F)cc4[nH]3)c2)cc1)Nc1ccc(Cl)c(Cl)c1 | 7%
CCN(CC)CCN(Cc1ccc(-c2ccc(C(F)(F)F)cc2)cc1)C(=O)Cn1c(CCC2CCCCC2)nc(=O)c2ccccc21 | 3%
CC(Oc1ccc(NC(=O)c2cccs2)cc1)C(=O)c1ccc(Cl)cc1 (configuration not stated) | 1%
CC(=O)Nc1ccc(C(=O)Nc2ccc(-c3cccc(-c4nc5c(C)cccc5[nH]4)c3)cc2)cn1 | -7%
COc1ccc(-c2ccc(CNC(=O)c3ccc(C#N)cc3)c(F)c2)cc1CN1CCCN(C)CC1 | -10%
CC1CN(C(=O)c2sc3ccccc3c2Cl)CC(C)O1 (configuration not stated) | 3%
COc1ccc2nccc([C@@H](O)CN3CCC(NCc4ccc(OC)c(NC(C)=O)c4)CC3)c2c1 | -4%
COc1ccc(Nc2nc(C)cc(NC3CCCC3)n2)cc1 | 0%
COc1cc2nc(NCCc3ccccc3)nc(NCc3cc(C)no3)c2cc1OC | -3%
c1ccc2c(C3CCN(CCCCOc4ccc5c(c4)CCN(C4CCC4)CC5)CC3)c[nH]c2c1 | -3%
Cc1cc(N[C@@H](Cc2ccccc2)C(=O)NCCCOC(C)C)nc(NCC2CCCCC2)n1 | -4%
COc1ccc(C(=O)CCC(=O)N(Cc2ccc(-c3ccc(CNCc4cccnc4)cn3)cc2)C2CCN(Cc3ccccc3)CC2)cc1F | 3%
O=[N+]([O-])c1cc2c(cc1C=NNc1nc(Nc3ccccc3)nc(Nc3ccccc3)n1)OCO2 | -2%
Cc1cccc2[nH]c(-c3cccc(-c4cccc(CN5CCN(c6ccncc6)CC5)c4)c3)nc12 | -5%
CC(C)CCn1c(Sc2ccc(C#N)c([N+](=O)[O-])c2)nnc1-c1cccc(Cl)c1 | 0%
O=C(Nc1ccc(-c2cccc(-c3nc4ccccc4[nH]3)c2)cc1)Nc1ccc(Cl)c(Cl)c1 | -2%
O=C(/C=C/c1ccc(Cl)c(Cl)c1)NCCCCCCN1CCCN(C(=O)Nc2ccc(C(F)(F)F)cc2)CC1 | -8%
O=C(N[C@@H](Cc1ccccc1)C(=O)NC1CCCc2ccccc21)c1ccc(O)c(-c2ccc(Cl)c(Cl)c2)c1 (some centres not stated) | -8%
CN(C(=O)c1snnc1-c1ccccc1)C1CCN(CCCCCNC(=O)/C=C/c2ccc(Cl)c(Cl)c2)CC1 | 4%
CC(C)N1CCN(C(CN2CCN(CCCOc3ccccc3-c3ccccc3)CC2)c2ccc(F)cc2)CC1 (configuration not stated) | 5%
C=CCOC(=O)N1CCC(CNCc2cccc(-c3ccc(-c4nc5c(C)cccc5[nH]4)s3)c2)C1 (configuration not stated) | -6%

— PubChem BioAssay
